Results reported in PubChem BioAssay (Tox21).
Records with an inconclusive call do not appear. Values without a mark were called inactive. Calls of active or inactive are those of the source. The call rests on the fitted dose curve; in most records, active means well fitted activation curve with a large enough effect in the repeat runs; inconclusive means weak or mixed curves; inactive means no such curve, though single readings can be large or run the other way.

Molecular target: Nuclear receptor subfamily 1 group I member 3 (Homo sapiens) (UniProt Q14994)
Assay: qHTS assay to identify small molecule agonists of the constitutive androstane receptor (CAR) signaling pathway (AID 1224839); further: nearly all actives have a fitted effect of over 15% in size;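 on activation: HepG2 cells stably carrying human CAR and a CYP2B6 luciferase reporter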
Settings: HepG2 hCAR CYP2B6-luciferase, agonist mode, 24 h; series mostly up to 92.4 µM; activation: at the top concentration
In short: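 HepG2-CYP2B6-hCAR cells, 2500/well, 4 h pre-incubation; compounds 15 conc.; PK11195 0.75 uM final; 24 h, 37 C/5% CO2; ONE-Glo luciferase read.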
On the % scale 0 is the no-effect control and ±100 the full control effect; potency means the concentration at half of the fitted maximal effect.

Sequence of Nuclear receptor subfamily 1 group I member 3 (Homo sapiens) (Q14994 whole entry, looked up): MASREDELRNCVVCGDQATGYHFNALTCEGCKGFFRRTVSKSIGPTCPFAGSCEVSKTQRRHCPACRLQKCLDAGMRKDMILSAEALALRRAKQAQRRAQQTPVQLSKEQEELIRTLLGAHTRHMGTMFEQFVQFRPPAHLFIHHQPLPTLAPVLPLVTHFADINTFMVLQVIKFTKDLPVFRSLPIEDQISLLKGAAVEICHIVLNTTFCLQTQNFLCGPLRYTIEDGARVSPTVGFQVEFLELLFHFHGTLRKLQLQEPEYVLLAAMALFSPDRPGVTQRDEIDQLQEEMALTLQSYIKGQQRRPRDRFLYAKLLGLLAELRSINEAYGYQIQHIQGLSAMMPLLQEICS

Row | Structure (SMILES) | activation | Potency
1 | O=C(NC(=O)c1ccccc1Cl)Nc1ccc(OC(F)(F)F)cc1 | 3.41% | 
2 | CSSC | -13.1% | 
3 | Nc1ccc(N=Nc2ccccc2)cc1 |  | 30.6 µM (active)
4 | Nc1nc(N)nc(Cl)n1 | -4.22% | 
5 | ClSC(Cl)(Cl)Cl | -0.0266% | 
6 | CCC[CH2][Sn]([CH2]CCC)([CH2]CCC)[CH2]CCC | -23.1% | 
7 | CNC(=O)CSP(=O)(OC)OC | -1.53% | 
8 | CCCCON=O | 1.41% | 
9 | CC(C)NCC(O)c1ccccc1Cl (stereo unspecified) | 0.194% [at 42.5 µM] | 
10 | C[C@H]1[C@H](c2ccc(Cl)cc2)SC(=O)N1C(=O)NC1CCCCC1 |  | 54.5 µM (active)
11 | C#CCO | -1.56% | 
12 | Cc1cc2c3c(c1)C(c1ccccc1)=N[C@@H](NC(=O)c1ccncc1)C(=O)N3CC2 | -3.47% | 
13 | COc1ccc(Cc2nccc3cc(OC)c(OC)cc23)cc1OC |  | 15 µM (active)
14 | BrCCCBr | -0.143% | 
15 | CCNc1nc(NC(C)C(C)C)nc(SC)n1 (stereo unspecified) |  | 48.6 µM (active)
16 | O=[N+]([O-])c1cccc2cccc([N+](=O)[O-])c12 |  | 54.7 µM (active)
17 | O=C(N[C@H]1N=C(c2ccccc2F)c2cccc3c2N(CC3)C1=O)c1cc2ccccc2[nH]1 | -5.13% [at 42.5 µM] | 
18 | Cc1ccn2nc(S(=O)(=O)Nc3c(F)cccc3F)nc2n1 | -4.27% | 
19 | O=[N+]([O-])c1ccccc1-c1ccccc1 | 6.63% | 
20 | CN1[C@@H]2CC[C@H]1CC(O)C2 (stereo partly specified) | 2.62% | 
21 | CN | 9.61% | 
22 | CC1CN1 (stereo unspecified) | 2.64% | 
23 | CC(Cc1ccc2c(c1)OCO2)NO (stereo unspecified) | 2.5% | 
24 | O=[N+]([O-])c1ccc(CCl)cc1 | -0.394% | 
25 | CC1CCCC1 | 1.11% | 
26 | Oc1ccc([C@H]2CNCc3c2ccc(O)c3O)cc1O | -2.72% [at 42.5 µM] | 
